Sampled rows, rich in hits. Any-hit rate of the full collection: about 5.3%.
HP1b binding inh: HTS for Inhibitors of HP1-beta Chromodomain Interactions with Methylated Histone Tails. Chromobox protein homolog 1 (Homo sapiens), P83916. AlphaScreen HP1-beta / biotin-H3K9me3 peptide binding. Potency, µM (series often up to 114 µM), for inactives: at the top dose activity change, negative = inhibition, most hits filed as inhibitors. 0.56% of 390,000 active. AID 540317, 2011; note: potency is the fitted concentration of half-maximal effect; nearly all actives have a fitted effect of over 70% in size
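AlphaScreen: HP1-beta (50 nM) preformed 30 min with biotin-H3(1-18)K9me3 peptide (50 nM) in PBS pH 7.4, 0.01% Tween-20. Compound added for 30 min at RT, then streptavidin donor/nickel chelate acceptor beads (10 ug/mL) for 30 min.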
TDP1 inh: qHTS Assay for Inhibitors of Tyrosyl-DNA Phosphodiesterase (TDP1); 0.28% of 350,000 active; recombinant TDP1, AlphaScreen DNA substrate cleavage; AID 485290, 2010; Potency, µM (top dose mostly 130 µM), inactives show top-dose activity change, negative = inhibition, usual class: inhibitors; Tyrosyl-DNA phosphodiesterase 1 (Homo sapiens), Q9NUW8; note: potency is the fitted concentration of half-maximal effect; % is set by controls: 0 for no effect and ±100 for the full control effect; nearly all actives have a fitted effect of over 40% in size
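Compounds were preincubated with Tdp1 (1 nM final) for 15 min at room temperature before substrate (15 nM final) started a 5 min reaction; beads (10 ug/ml final) were then added for 10 min before AlphaScreen detection.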
Six1-Eya2 inh: qHTS Assay for Inhibitors of the Six1/Eya2 Interaction | AlphaScreen GST-Six1/His-Eya2 binding, biochemical; active compounds read low | activity change, % (no concentration beside the values) | 0.56% of 360,000 active | AID 651725, 2012; in the data active = activity change below about -65%; inconclusive = mostly about -30% to -63%; note: % is set by controls: 0 for no effect and ±100 for the full control effect
Target sequence (O00167 whole entry, looked up): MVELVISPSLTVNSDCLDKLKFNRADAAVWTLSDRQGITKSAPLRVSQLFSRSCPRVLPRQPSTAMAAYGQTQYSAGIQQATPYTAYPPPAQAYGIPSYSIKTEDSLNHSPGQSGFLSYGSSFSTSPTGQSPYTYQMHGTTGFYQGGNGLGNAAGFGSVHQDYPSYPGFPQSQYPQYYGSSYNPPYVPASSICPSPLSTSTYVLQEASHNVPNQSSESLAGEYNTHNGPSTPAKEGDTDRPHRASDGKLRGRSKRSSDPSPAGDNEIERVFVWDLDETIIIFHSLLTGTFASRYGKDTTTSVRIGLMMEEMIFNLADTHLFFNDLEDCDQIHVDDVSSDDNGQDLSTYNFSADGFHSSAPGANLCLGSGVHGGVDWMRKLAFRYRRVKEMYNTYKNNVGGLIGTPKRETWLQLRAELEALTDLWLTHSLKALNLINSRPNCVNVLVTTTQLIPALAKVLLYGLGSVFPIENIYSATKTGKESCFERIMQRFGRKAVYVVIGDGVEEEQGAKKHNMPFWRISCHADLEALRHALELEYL
Target sequence (Q15475 whole entry, looked up): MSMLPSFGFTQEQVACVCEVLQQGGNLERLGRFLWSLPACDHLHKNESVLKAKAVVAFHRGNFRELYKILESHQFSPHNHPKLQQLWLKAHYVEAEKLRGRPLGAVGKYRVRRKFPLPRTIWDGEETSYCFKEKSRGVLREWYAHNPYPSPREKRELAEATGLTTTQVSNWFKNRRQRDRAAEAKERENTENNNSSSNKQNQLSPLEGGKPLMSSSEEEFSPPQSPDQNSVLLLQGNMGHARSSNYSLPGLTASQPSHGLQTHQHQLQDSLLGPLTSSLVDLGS
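Six1/Eya2 binding was read as AlphaScreen signal after compounds were pinned into GST-Six1 plus His-tagged Eya2 (5X stock 250/500 nM) in pH 8.0 Tris/NaCl/TCEP buffer, beads added, then incubated 1 h, 37 C, dark.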
JMJD2A Tudor: qHTS Assay for Inhibitors of JMJD2A-Tudor Domain; Lysine-specific demethylase 4A (Homo sapiens), O75164; Potency, µM (top dose mostly 114 µM), inactives show at the highest dose activity change, negative = inhibition, hits mostly inhibitors; AlphaScreen JMJD2A-Tudor / H3K4me3 peptide binding; 4.4% of 390,000 active; note: potency is the fitted concentration of half-maximal effect; % is set by controls: 0 for no effect and ±100 for the full control effect; nearly all actives have a fitted effect of over 50% in size
BAZ2B inh: qHTS Assay for Inhibitors of BAZ2B | Bromodomain adjacent to zinc finger domain protein 2B (Homo sapiens), Q9UIF8 | AlphaScreen BAZ2B-H3K14Ac peptide displacement | Potency, µM (series often up to 114 µM), inactives show at the top dose activity change, negative = inhibition, usual class: inhibitors | 4.4% of 360,000 active; note: potency is the fitted concentration of half-maximal effect; % is set by controls: 0 for no effect and ±100 for the full control effect; nearly all actives have a fitted effect of over 60% in size
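AlphaScreen displacement of biotin-H3(5-23)K14Ac peptide (50 nM final) from BAZ2B (50 nM final) in PBS pH 7.4, 0.01% Tween-20; complex preformed 30 min RT, then compounds (top 110 uM) 30 min RT, beads 20 min dark.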
CtBP-E1A blk: qHTS Assay for Inhibitors of the CtBP/E1A Interaction; CtBP / adenovirus E1A interaction (AlphaScreen); AlphaScreen GST-E1A/His-CtBP binding, 1536-well; active compounds read low; activity change, % (test concentration not listed); 0.49% of 340,000 active; in the data active = activity change below about -65%; inconclusive = mostly about -30% to -63%; note: % is set by controls: 0 for no effect and ±100 for the full control effect
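AlphaScreen with 125 nM GST-E1A and 125 nM His-CtBP (5X stocks) in Tris pH 8.0, 300 mM NaCl, BSA, Tween 20, TCEP. Compounds preincubated 2 h at 37 deg C, then glutathione donor/nickel acceptor beads added for 1 h at 37 deg C in dark.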
* = called active by the depositor; ? = inconclusive; · = no result given; [ ] = another dose, or the depositor's remark. Unless noted, calls come from the whole dose curve; as a rule, active = well fitted inhibition curve with a large enough effect; inconclusive = small, poorly fitted or top-dose-only effect; inactive = no such curve, though single readings can be large or run the other way.

SMILES	HP1b binding inh	TDP1 inh	Six1-Eya2 inh	JMJD2A Tudor	BAZ2B inh	CtBP-E1A blk
OCCN(Cc1ccccc1)Cc1cccc(C(F)(F)F)c1	?	-5.1%	10.5	7.94µM*	?	15.4
O=c1[nH]cnc2nc[nH]c12	·	-4.5%	·	·	·	·
Cc1cc(/C=N/n2cnnc2)c(C)n1-c1ccc(OCc2ccc(Cl)cc2Cl)cc1	?	9.8%	-25.2	56.2µM*	39.8µM*	-16.8
O=C(O)CC(Cn1[nH]nnc1=S)c1ccccc1 (stereo unspecified)	12.6%	7.0%	3.1	50.1µM*	?	2.7
CCCCCc1cc(=O)oc2c(C(CCN(CC)CC)c3ccc(N(C)C)cc3)c(OC)cc(OC)c12 (stereo unspecified)	?	12.5%	?	28.2µM*	14.1µM*	?
O=[N+]([O-])c1ccc(/C=N/Nc2ncc(Br)cn2)cc1	42.7%	50.1µM*	-4.8	-24.1%	-0.5%	6.5
CCC(C)NCCCCOc1ccc(C)cc1[N+](=O)[O-] (stereo unspecified)	?	-6.2%	0.9	3.55µM*	44.7µM*	0.3
N#C/C(=N\O)c1nc2ccccc2[nH]1	14.9%	5.3%	2.0	56.2µM*	?	-0.4
COc1ccccc1N1CCN(Cc2cc3c(cc2O)OCO3)CC1	-15.6%	·	-21.3	?	?	-15.8
COc1ccc(CN2CCN(Cc3ccc(C)cc3)CC2)c(OC)c1	?	·	-9.7	3.16µM*	22.4µM*	-6.0
COc1ccccc1CNc1nc(=S)[nH]c2cc(OC)c(OC)cc12	37.2%	·	-80.7*	-31.5%	-10.4%	-85.3*
O=C(CCC(=O)Nc1ccccc1)N/N=C/c1ccncc1	6.8%	3.1%	-2.5	-16.9%[11.4 µM]	0.7%	-4.8
COc1cccc(/C=N/NC(=O)c2ccoc2C)c1O	74.6%	7.1%	-74.4*	-1.5%[11.4 µM]	2.5%	-91.9*
CN(CCCOc1ccccc1Br)Cc1ccccc1	-11.0%	5.4%	0.0	-13.0%	-0.5%	-5.6
COc1ccc(-c2nc3ccccc3n2Cc2ccccc2)cc1COc1ccc(NC(C)=O)cc1	·	-2.3%	·	?	·	·
CCc1nn(C)c(-c2n[nH]c(=S)n2N)c1Cl	15.0%	1.5%	6.4	35.5µM*	?	-2.0
CCCn1c(=O)c2sccc2n2c(CCCC(=O)N3CCN(c4cccc(C)c4C)CC3)nnc12	42.2%	0.0%	·	-15.0%	?	·
CC(=O)Nc1ccc(S(=O)(=O)NCc2ccccn2)cc1	-3.6%	2.6%	3.9	5.01µM*	6.1%	-3.2
COc1ccc(CC(N)c2csc(Nc3nccc(C(F)(F)F)n3)n2)cc1 (stereo unspecified)	·	·	-6.7	·	·	-16.7
COc1cc(/C=N/NC(=O)C2=NNC(=O)C2C)ccc1O (stereo unspecified)	4.9%	·	-3.2	?	?	6.1
CCOc1ccc(C(C)NC(=S)NC2CCCCC2)cc1OCC (stereo unspecified)	10.3%	5.0%	-1.8	-13.8%	-29.8%	-15.7
CCCCCSc1nc2c(cnn2-c2ccc(F)cc2)c(=O)[nH]1	15.1%	·	6.8	22.4µM*	-12.0%	3.5
O=c1[nH]c2ccc(S(=O)(=O)Nc3ccc(Cl)cc3)cc2o1	56.5%	3.8%	7.8	-7.6%	-9.7%	5.7
CC(C)[C@H](NC(=O)c1ccccc1F)C(=O)NCc1ccc(S(N)(=O)=O)cc1	28.5%	1.9%	-16.2	5.6%	6.9%	0.0
c1nc(NCC2CCCO2)c2cc(-c3ccc4c(c3)OCO4)ccc2n1 (stereo unspecified)	·	-0.3%	·	?	·	·
SMILES	HP1b binding inh	TDP1 inh	Six1-Eya2 inh	JMJD2A Tudor	BAZ2B inh	CtBP-E1A blk
O=C(Cn1c(-c2cccs2)cc2ccccc21)NCCCN1CCN(c2ccccc2F)CC1	18.3%	2.5%	·	-20.1%	-22.9%	·
COc1ccc(-c2nn[nH]n2)cc1OC	30.8%	-7.0%	7.3	-13.1%	?	5.1
COc1ccc(C2CC(=O)N3CN(Cc4ccco4)CSC3=C2C#N)cc1 (stereo unspecified)	?	2.0%	-1.5	7.08µM*	?	-1.8
CC(=O)c1ccc(OCCCN2CCCCC2)cc1	?	-2.5%	3.5	2.24µM*	50.1µM*	-1.8
COc1ccccc1C(=O)NCc1ccc2c(c1)CCN2C(=O)c1ccncc1	3.2%	5.4%	·	-20.7%	-3.8%	·
O=C(c1ccco1)N1CCn2cccc2C1c1ccccc1 (stereo unspecified)	70.8µM*	8.9%	-15.8	50.1µM*	35.5µM*	-22.4
Fc1ccccc1/C=N/n1c(C2CCCCC2)n[nH]c1=S	-13.4%	·	-3.7	39.8µM*	2.0%	9.1
CCN(CC)CCn1c(-c2ccccc2)nc2c(N3CCOCC3)nc(C)nc21	·	3.3%	·	·	·	·
O=C(NCc1ccccn1)C(=O)C1C(=O)Nc2ccccc21 (stereo unspecified)	32.1%	5.0%	-11.1	-4.5%	79.4µM*	-5.6
Cc1ccc(Cl)cc1NC(c1ccc(F)cc1)c1nnc(-c2ccccc2)o1 (stereo unspecified)	6.1%	4.5%	·	8.0%	-15.5%	·
O=C1CN(Cc2ccccc2)C(=NCc2ccco2)S1	-13.6%	4.6%	-9.0	79.4µM*	?	-7.0
CC(=O)c1ccc(NC(=O)CSc2nnc(-c3ccco3)c(-c3ccco3)n2)cc1	31.6µM*	-3.0%	?	22.4µM*	44.7µM*	?
Cc1cccc(C)c1-n1c(C)cc(/C=N/NC(=O)CSc2ncccn2)c1C	?	5.8%	-21.8	50.1µM*	44.7µM*	-0.2
COc1ccc(CC(N)c2csc(Nc3cnccn3)n2)cc1 (stereo unspecified)	·	·	?	·	·	-74.7*
CC1(O)C(=O)C=C2C=C3CCCN3C=C2C1=O (stereo unspecified)	·	1.6%[21 µM]	·	·	·	·
CCOC(=O)C1=C(C)N=c2sc(=C(C)C)c(=O)n2C1c1ccc(N(C)C)cc1 (stereo unspecified)	-8.8%	·	-1.2	89.1µM*	·	-13.3
CSc1ccccc1NC(=O)CN(C)CC(=O)Nc1ccccc1N1CCOCC1	24.8%	-5.3%	0.6	-14.6%	-2.3%	1.9
COc1ccc(C2C(C(=O)c3ccco3)=C(O)C(=O)N2CCc2ccccc2)cc1OC (stereo unspecified)	-5.6%	3.8%	2.2	79.4µM*	-35.2%	-0.5
CCOc1ccc2nc(SC3CC(=O)N(c4ccccc4)C3=O)sc2c1 (stereo unspecified)	75.8%	-3.9%	-4.6	?	0.2%	3.5
